This is part of a sample that, as a whole, favours compounds with a hit. Of some 83,000 tested, about 20% had one in any assay.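 The test compound was applied at a single concentration to cells in 96-well plates for 48 hours, and percent growth was recorded.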 A number with no mark means an inactive call. Calls of active or inactive are those of the source. The calls were made as follows: active = growth percent below 10; inactive = the rest.

Among the test systems are SR leukemia; RPMI-8226 leukemia; OVCAR-8 ovarian; OVCAR-5 ovarian; OVCAR-4 ovarian; SK-OV-3 ovarian; IGROV1 ovarian; OVCAR-3 ovarian; HS 578T breast; NCI/ADR-RES ovarian; T-47D breast; BT-549 breast; MDA-MB-435 melanoma; SW-620 colon; MCF7 breast; HCT-116 colon; HCC-2998 colon; KM12 colon.
What all share (assay): NCI-60 one-dose screen, 48 h (100 = growth as untreated, 0 = no growth, -100 = all killed)
Holding throughout (conditions): 10 µM unless noted

As for `O=C1C(=O)N(CCCCn2cc(-c3ccccc3)nn2)c2ccccc21`, the growth with SR leukemia is 108%; in the assay on RPMI-8226 leukemia, 95.6%; with OVCAR-8 ovarian, 103%; in the assay with OVCAR-5 ovarian, 102%; in the assay on OVCAR-4 ovarian it was 106%; in the assay with SK-OV-3 ovarian it was 111%. In addition, the growth in the assay on IGROV1 ovarian was 101%; in the assay with OVCAR-3 ovarian, 111%; in the assay on HS 578T breast it was 99.1%; with NCI/ADR-RES ovarian it was 104%; in the assay with T-47D breast it was 93.4%; with BT-549 breast, 96.7%. Further, the growth with MDA-MB-435 melanoma is 108%; with SW-620 colon it was 104%; in the assay on MCF7 breast it was 94.9%; in the assay on HCT-116 colon, 101%; with HCC-2998 colon, 117%; with KM12 colon, 104%.
With `COc1ccc(C(=O)c2ccc(C)cc2)c(OC)c1OC`, the growth in the assay with SR leukemia is 56.6%; in the assay on RPMI-8226 leukemia, 88.7%; in the assay with OVCAR-8 ovarian, 90.4%; in the assay on OVCAR-5 ovarian it was 93%; with OVCAR-4 ovarian, 99.7%; in the assay on SK-OV-3 ovarian, 79.3%. Besides, the growth is 71.6% in the assay on IGROV1 ovarian; 66.7% in the assay on OVCAR-3 ovarian; 86.9% in the assay on HS 578T breast; 45.2% in the assay with NCI/ADR-RES ovarian; 90% with T-47D breast; 86.7% in the assay on BT-549 breast. Besides, the growth was -25.2% (active) in the assay on MDA-MB-435 melanoma; 33.6% in the assay with SW-620 colon; 72.2% in the assay on MCF7 breast; 58.4% in the assay on HCT-116 colon; 75.9% in the assay with HCC-2998 colon; 47.2% with KM12 colon.
Take `C=C(C)[C@@H]1CC[C@]2(C(=O)O)CC[C@]3(C)[C@H](CC[C@@H]4[C@@]5(C)C/C(=C/c6ccc(OC)cc6)C(=O)C(C)(C)[C@@H]5CC[C@]43C)[C@@H]12`: the growth in the assay on SR leukemia was 30.9%; in the assay with RPMI-8226 leukemia, 15.5%; with OVCAR-8 ovarian it was 23.2%; with OVCAR-5 ovarian, 49.3%; with OVCAR-4 ovarian, 26.8%; with SK-OV-3 ovarian, 25%. Besides, the growth was 23.8% in the assay on IGROV1 ovarian; 16.5% in the assay with OVCAR-3 ovarian; 49.9% with HS 578T breast; 17.7% in the assay on NCI/ADR-RES ovarian; 13.3% in the assay on T-47D breast; 26.2% in the assay with BT-549 breast. Moreover, the growth in the assay on MDA-MB-435 melanoma was 30.3%; in the assay on SW-620 colon it was 21.9%; in the assay on MCF7 breast it was 5.66% (active); in the assay with HCT-116 colon, 5.84% (active); in the assay on HCC-2998 colon, 21.7%; in the assay with KM12 colon, 21.3%.
Take `Cc1cc(N(CCCNc2ccnc3cc(Cl)ccc23)Cc2ccco2)nc(N2CCN(C)CC2)n1`: the growth in the assay on SR leukemia is -16.7% (active); in the assay on RPMI-8226 leukemia, 3.87% (active); with OVCAR-8 ovarian, 55.4%; in the assay with OVCAR-5 ovarian, 73.9%; in the assay on OVCAR-4 ovarian, 57%; in the assay with SK-OV-3 ovarian, 98%. Besides, the growth with IGROV1 ovarian is 38.5%; with OVCAR-3 ovarian, 56.6%; in the assay with HS 578T breast it was 67.6%; in the assay on NCI/ADR-RES ovarian, 59.8%; in the assay with T-47D breast, 23.6%; with BT-549 breast, 50.2%. Also, the growth is -5.06% (active) with MDA-MB-435 melanoma; 33.6% in the assay on SW-620 colon; 29% in the assay with MCF7 breast; 28.3% in the assay on HCT-116 colon; 86.9% in the assay on HCC-2998 colon; 63.3% in the assay with KM12 colon.
Regarding `COc1ccc(/C=C/C(=O)NCC(C)O)cc1` (stereo unspecified), the growth in the assay with SR leukemia was 105%; with RPMI-8226 leukemia, 105%; in the assay on OVCAR-8 ovarian, 97.9%; in the assay with OVCAR-5 ovarian, 89.2%; in the assay with OVCAR-4 ovarian, 104%; with SK-OV-3 ovarian, 87.8%. In addition, the growth in the assay on IGROV1 ovarian is 93.2%; with OVCAR-3 ovarian, 103%; in the assay on HS 578T breast, 94.4%; with NCI/ADR-RES ovarian it was 106%; in the assay on T-47D breast, 97.2%; with BT-549 breast it was 97.6%. Moreover, the growth in the assay on MDA-MB-435 melanoma is 104%; with SW-620 colon, 101%; in the assay on MCF7 breast it was 94.9%; with HCT-116 colon it was 91.3%; with HCC-2998 colon, 100%; with KM12 colon it was 99.9%.
`Oc1ccc(CCC2CCCC(CCc3ccc(OCCF)cc3)N2)cc1` (stereo unspecified): the growth was 67.2% in the assay on SR leukemia; 90.8% in the assay with RPMI-8226 leukemia; 93.3% in the assay on OVCAR-8 ovarian; 89.4% in the assay on OVCAR-5 ovarian; 82.9% in the assay on OVCAR-4 ovarian; 96% in the assay with SK-OV-3 ovarian. Further, the growth with IGROV1 ovarian is 96.2%; in the assay on OVCAR-3 ovarian it was 107%; with HS 578T breast it was 97.5%; in the assay with NCI/ADR-RES ovarian, 87.6%; with T-47D breast, 72.8%; in the assay on BT-549 breast it was 96.4%. Moreover, the growth in the assay with MDA-MB-435 melanoma is 99.5%; in the assay with SW-620 colon, 112%; in the assay on MCF7 breast, 89%; in the assay with HCT-116 colon it was 86%; in the assay with HCC-2998 colon, 88.4%; in the assay with KM12 colon, 104%.
Consider `Cc1cc(Cl)nc(N(CCCNc2ccnc3cc(Cl)ccc23)Cc2ccco2)n1`, for which the growth was -13.7% (active) in the assay with SR leukemia; -28.9% (active) in the assay on RPMI-8226 leukemia; 14.5% in the assay on OVCAR-8 ovarian; 31.9% in the assay on OVCAR-5 ovarian; 32% in the assay with OVCAR-4 ovarian; 40.8% in the assay on SK-OV-3 ovarian. Moreover, the growth with IGROV1 ovarian is 15.3%; with OVCAR-3 ovarian, 35.7%; in the assay with HS 578T breast, 58.8%; with NCI/ADR-RES ovarian, 5.99% (active); in the assay with T-47D breast it was 3.69% (active); with BT-549 breast, 8.06% (active). The growth was 22.8% in the assay with MDA-MB-435 melanoma; 20% in the assay with SW-620 colon; 12.2% with MCF7 breast; 3.68% (active) with HCT-116 colon; 22% in the assay on HCC-2998 colon; 22.4% with KM12 colon.

For the origin of these results see PubChem BioAssay (NCI).
